Assay [1] can be described thus: hESC survival regulators, cell-based (AID 493140).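 Also: cells exposed to compounds for four days before counting.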 As to conditions: human embryonic stem cell survival screen; stronger effect = higher value.
Assay [2] is described as follows: liver-stage malaria parasite growth inhibition, primary screen, cell-based, HepG2, luciferase luminescence, HepG2 viability (AID 624349; in the data active = parasite load remaining mostly below about 12%, no sharp cut-off; inactive = mostly above about 10%;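 also: 100% = mean of DMSO negative control wells on the same plate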). Conditions: P. berghei liver stage in HepG2, luciferase luminescence, concentration not given here; parasite load remaining: stronger effect = lower value; viability: measured here: HepG2 viability without parasites.
The nature of assay [3]: Cy5 fluorescence interference with SSB-bound oligo, artefact control for HCV NS3 helicase inhibitor project, biochemical, NIH Clinical Collection, E. coli SSB (AID 743268).
Assay [4] concerns Hepatitis C virus NS3 helicase. The assay is described as follows: HCV NS3 helicase inhibitors, primary screen, biochemical, fluorescence polarization, NIH Clinical Collection (AID 743270). Conditions: NS3 helicase binding to Cy5-dT15 DNA, stronger effect = higher value, concentration not given here. In general terms: In fluorescence polarisation assays a small probe gives low polarisation when free and higher when bound to something large.

Assay [5] addresses Single-stranded DNA-binding protein (Escherichia coli (strain K12)) (UniProt P0AGE0). The assay is described as follows: E. coli SSB displacement from DNA, counter-screen for HCV NS3 helicase inhibitor project, biochemical, fluorescence polarization, NIH Clinical Collection (AID 743271; in the data active = inhibition above about 28%). Conditions: stronger effect = higher value, concentration not given here. A general note: The purpose of a counterscreen is to sort out artefacts and off-target activity.

The nature of assay [6]: fluorescence interference in NS3h assay format, artefact control for HCV NS3 helicase inhibitor project, biochemical, NIH Clinical Collection (AID 743272).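 Also: HCV NS3 helicase with a Cy5 labelled single stranded DNA probe.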 As to conditions: fluorescence interference counterscreen, stronger effect = lower value.
The nature of assay [7]: modulation of C. elegans fzo-1 (AID 1259413).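 Also: fzo-1 mutant C. elegans worms in liquid wells.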 Conditions: C. elegans fzo-1 modulator screen, mean read-out; stronger effect = higher value.
Assay [8] is described as follows: viability rescue of complex I mutant cybrids, primary screen, cell-based, galactose medium, ATP luminescence (AID 1645843;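 active = z-score of at least 1.8 in each of two replicates, scored against plate mean and spread of sample wells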;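 also: positive z means more ATP and so rescue of galactose-driven cybrid death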). As to conditions: complex I mutant cybrid cells, 72 h, stronger effect = higher value.
Another assay concerns F380Y/beta1. The assay is described as follows: modulators of BK channel variants, profiling panel, selectivity assay, cell-based, U2OS BacMam, thallium flux, beta subunits (AID 1259406;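 active = thallium flux through the channel raised or lowered by more than 3 SD from vehicle-only wells, actives on both sides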;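 also: initial slope of Thallos dye fluorescence rise after thallium is added; log ratio against the mean of 0.3% DMSO vehicle wells on the same plate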). Conditions: at 30 µM.
The next assay deals with F380Y/beta4. The description is as above. Conditions: at 30 µM.
The subject of a further assay is R275C/beta4. Described as above. As to conditions: at 30 µM.
The next assay deals with R275C/Slo1WT/beta2. The assay is described as above. Conditions: at 30 µM.
The nature of assay [9]: polyglutamine-triggered caspase-3 activation inhibitors, cell-based (AID 1583). As to conditions: polyglutamine-induced caspase-3 activation, cell assay; stronger effect = higher value;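 tested at 10 µM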.
Assay [10] in a line: suppressors of polyQ aggregation in yeast, 75Q-TubU reporter (AID 1593). As to conditions: Yeast 75Q polyglutamine aggregation reporter.
Assay [11] is described as follows: rescue of polyQ-huntingtin neuronal dysfunction in worms, whole organism, C. elegans mechanosensory neurons, N-terminal huntingtin (AID 1599). As to conditions: touch response, stronger effect = higher value.
Assay [12] can be described thus: inhibitors of mitochondrial cytochrome c release, biochemical, purified mitochondria (AID 1603).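 Also: mouse liver mitochondria challenged with calcium chloride; signal normalized to the plate average as 100%.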 Conditions: stronger effect = lower value.
Assay [13] is described as follows: inhibitors of polyQ protein aggregation (AID 1604). Conditions: polyglutamine-induced protein aggregation inhibition assay; stronger effect = higher value; tested at 2.5 µM.
A short description of assay [14]: enhancers of glutamate uptake in motor neurons, MN-1 cell line (AID 1612).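 Also: tested at 1 µM final; 0% = mean of DMSO vehicle wells on each plate; positive means more glutamate uptake than control and negative means less.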 Conditions: MN-1 motor neuron cells, stronger effect = higher value.
Assay [15] can be described thus: suppressors of polyglutamine aggregation in yeast, 75Q-TubH (AID 1616). Conditions: S. cerevisiae 75Q-TubH polyglutamine aggregation suppression; stronger effect = higher value.

The structures appear in SMILES notation. Several values for one entry are separate records, joined by “and”; a condition that tells them apart may be missing. Identical values can stand only once. For some of these results: Measured potencies and affinities stand elsewhere. The source holds several records for some structures; these can differ, active in one and inactive in another. Activity calls are given as the source filed them. Unless noted, no rule for the calls is given here.

Usually viability stands for a read-out of living cells in per cent, often relative to untreated cells. The inhibition is the change of the read-out against control, counted positive when it falls. For the compound `CC(C)(C)NC[C@H](O)COc1nsnc1N1CCOCC1`, the survival in [1] was 4.17 (inactive). Also, in assay [2], the parasite load remaining was 64.7% (inactive) and 81.2% (inactive) and 46% (inactive). Also, the viability in assay [2] is 97.8% and 98% and 104%. The fluorescence ratio in [3] was 0.99 (inactive); in assay [6] it was 0.98 (inactive). Also, the inhibition is 0.45% (inactive) in assay [4] and 2.57% (inactive) in assay [5]. The mean signal in [7] was 275 (inactive). In addition, in [8], the z-score was 0.57 (inactive) and -0.2 (inactive) and 0.33 (inactive). For the same compound, the log fold change Tl+ flux is -0.0365 (inactive) in the assay with F380Y/beta1, 0.0021 (inactive) in the assay with F380Y/beta4, -0.0714 (inactive) with R275C/beta4 and -0.0819 (inactive) with R275C/Slo1WT/beta2.
`COc1ccccc1N1CCN(CCCNc2cc(=O)n(C)c(=O)n2C)CC1`: the survival in [1] was 5.83 (inactive). Besides, the parasite load remaining in assay [2] is 53.4% (inactive) and 119% (inactive) and 80.7% (inactive). Moreover, in assay [2], the viability was 95.1% and 83.4% and 78.9%. The fluorescence ratio in [3] is 0.99 (inactive); in [6], 0.96 (inactive). For the same compound, the inhibition in [4] was -2.77% (inactive); in [5] it was -1.64% (inactive). Besides, the mean signal in [7] was 262 (inactive). Further, the z-score in [8] is 0.56 (inactive) and 1 (inactive) and -0.025 (inactive).
Regarding `CCC(=O)O[C@]1(C(=O)CCl)[C@@H](C)C[C@H]2[C@@H]3CCC4=CC(=O)C=C[C@]4(C)[C@@]3(F)[C@@H](O)C[C@@]21C`, the parasite load remaining in assay [2] is 49% (inactive) and 35.1% (inactive). In addition, in assay [2], the viability was 110% and 128%. Besides, the figures for the fluorescence ratio in assay [3] and in [6] were 1.01 (inactive) and 0.96 (inactive), respectively. Further, the inhibition was 4.09% (inactive) in assay [4] and 2.57% (inactive) in [5]. Further, the z-score in [8] is -1.34 (inactive) and 0.04 (inactive). Besides, the log fold change Tl+ flux with F380Y/beta1 was 0.254 (active); in the assay on F380Y/beta4 it was 0.236 (active); in the assay on R275C/beta4 it was 0.386 (active); in the assay with R275C/Slo1WT/beta2, 0.0324 (inactive).
For the compound `CN1CCN(CCCN2c3ccccc3Sc3ccc(C(F)(F)F)cc32)CC1`, the inhibition was -8.73% in [9], -1.19% (inactive) in assay [4] and 1.44% (inactive) in assay [5]. The score in assay [10] turned out to be 1.12. Besides, the rescue above control in assay [11] worked out at 0. Besides, the cytochrome c release ratio in assay [12] is 2.01. Moreover, the inhibition of aggregation in [13] was 65.5%. The glutamate uptake change in assay [14] was determined as 16.2%. Besides, in assay [15], the aggregation suppression score amounted to 1.63. Further, the survival in [1] is 1.83 (inactive). Further, the fluorescence ratio was 0.87 (inactive) in assay [3] and 0.85 (inactive) in assay [6]. Besides, in [7], the mean signal is 265 (inactive). In addition, the z-score in assay [8] was -1.38 (inactive) and -1.44 (inactive) and -1.35 (inactive).
As to `CC(=O)OCC(=O)[C@@]1(O)CC[C@H]2[C@@H]3CCC4=CC(=O)CC[C@]4(C)[C@H]3C(=O)C[C@@]21C`, in assay [2], the parasite load remaining was 71.9% (inactive). Moreover, the viability in [2] was 95.8%. Moreover, the fluorescence ratio in [3] is 1.07 (inactive); in assay [6] it was 1.01 (inactive). For the same compound, the inhibition is -0.45% (inactive) in [4] and -0.48% (inactive) in assay [5]. Moreover, the z-score in [8] is 0.82 (inactive) and 2.46 (active). For the same compound, the log fold change Tl+ flux is 0.0066 (inactive) with F380Y/beta1, -0.0455 (inactive) in the assay with F380Y/beta4, -0.00976 (inactive) with R275C/beta4 and 0.0162 (inactive) in the assay on R275C/Slo1WT/beta2.
With `CCCN1C[C@H](CSC)C[C@@H]2c3cccc4[nH]cc(c34)C[C@H]21`, the inhibition is 21.1% in [9], 1.53% (inactive) in assay [4] and 10.6% (inactive) in assay [5]. Besides, in [10], the score stood at 1. The same compound displayed a rescue above control in [11] of -1.5. In assay [12], the cytochrome c release ratio turned out to be 1.44. Also, the inhibition of aggregation in [13] came out at 61.1%. For the same compound, in assay [14], the glutamate uptake change is -2.13%. The same compound registered an aggregation suppression score in assay [15] of 1.46. The survival in assay [1] is 12.4 (inactive). The fluorescence ratio is 1.02 (inactive) in assay [3] and 1 (inactive) in [6]. Further, the z-score in assay [8] was 0.12 (inactive) and -0.1 (inactive).
With `CC(=O)OCC(=O)[C@@]1(O)CC[C@H]2[C@@H]3CCC4=CC(=O)C=C[C@]4(C)[C@H]3[C@@H](O)C[C@@]21C`, the parasite load remaining in [2] was 83.8% (inactive). Further, the viability in [2] was found to be 90.8%. Moreover, the fluorescence ratio in assay [3] is 0.95 (inactive); in assay [6], 0.91 (inactive). The inhibition is -5% (inactive) in assay [4] and -0.48% (inactive) in assay [5]. Further, the z-score in assay [8] is 0.085 (inactive). The log fold change Tl+ flux in the assay on F380Y/beta1 is 0.0202 (inactive); in the assay on F380Y/beta4 it was 0.0608 (inactive); with R275C/beta4, 0.0243 (inactive); with R275C/Slo1WT/beta2, 0.0458 (inactive).
Take `NC(N)=NC(=O)c1nc(Cl)c(N)nc1N`: the inhibition in assay [9] was 17.4%; in assay [4], 6.73% (inactive); in [5], 13.8% (inactive). For the same compound, the score in assay [10] turned out to be 0.64. This compound displayed a rescue above control in [11] of -10.9. In addition, the cytochrome c release ratio in assay [12] worked out at 1.1. The same compound registered an inhibition of aggregation in [13] of 27.6%. In addition, in [14], the glutamate uptake change is -1.52%. In assay [15], this compound showed an aggregation suppression score of 1.02. In addition, the survival in [1] was 8.17 (inactive). Moreover, the fluorescence ratio in [3] is 0.95 (inactive); in [6], 0.9 (inactive). In assay [7], the mean signal is 212 (inactive).
As to `CNC(=O)Oc1ccc2c(c1)[C@]1(C)CCN(C)[C@@H]1N2C`, in [9], the inhibition came to 8.95%. This compound gave a score in [10] of 1.22. In addition, the rescue above control in assay [11] worked out at 1.05. For the same compound, the cytochrome c release ratio in [12] turned out to be 1.08. The compound further yielded an inhibition of aggregation in assay [13] of 39.4%. Moreover, the glutamate uptake change in [14] was -18.2%. Also, the aggregation suppression score in assay [15] is 1.03. Also, in assay [1], the survival is 7.25 (inactive). The z-score in assay [8] was -0.835 (inactive) and -0.865 (inactive).
Turning to `Cc1c(OCC(F)(F)F)ccnc1CS(=O)c1nc2ccccc2[nH]1` (stereo not given), the inhibition in assay [9] was -8.62%; in assay [4], 1.53% (inactive); in [5] it was 1.18% (inactive). In assay [10], this compound yielded a score of 0. For the same compound, the rescue above control in [11] stood at 4.9. In addition, the cytochrome c release ratio in assay [12] came out at 0.73. In assay [13], this compound yielded an inhibition of aggregation of 29.4%. Moreover, the glutamate uptake change in assay [14] is -0.46%. This compound showed an aggregation suppression score in assay [15] of -0.00244. Moreover, the survival in assay [1] was 14.6 (inactive). Also, the results for the fluorescence ratio in [3] and in assay [6] were 0.95 (inactive) and 0.94 (inactive), respectively. Moreover, the mean signal in assay [7] is 250 (inactive). Further, the z-score in assay [8] is -1.12 (inactive) and -0.8 (inactive) and -0.405 (inactive).
Turning to `O=C1N=C(O)CN1/N=C/c1ccc(-c2ccc([N+](=O)[O-])cc2)o1`, the inhibition in assay [9] stood at 24%. This compound also registered a score in assay [10] of 1.7. This compound also came in with a rescue above control in [11] of -1.39. Besides, the cytochrome c release ratio in assay [12] was 0.66. The inhibition of aggregation in assay [13] came out at 71.6%. Besides, the glutamate uptake change in assay [14] is -2.24%. In assay [15], this compound yielded an aggregation suppression score of 1.1. Moreover, the survival in [1] was 28.9 (inactive). For the same compound, in [2], the parasite load remaining was 21.2% (inactive) and 82.2% (inactive) and 9.57% (inactive); the viability is 47.1% and 91.4% and 102%. For the same compound, the mean signal in assay [7] was 232 (inactive). Moreover, the z-score in assay [8] is -0.315 (inactive) and -0.365 (inactive).
